Assay outcomes deposited in PubChem BioAssay by ICCB-Longwood Screening Facility, Harvard Medical School.
S aureus helic: S. aureus DNA helicase inhibition. purified S. aureus helicase, fluorescence unwinding assay. inhibition, % (concentration not given with the values). 120,000 compounds, 0.05% hits; in the data active = inhibition above about 25%, passing the limit was not always enough;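 also: 0% = mean of negative control wells and 100% = mean of positive control wells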
Sa growth inh: S. aureus growth inhibition; S. aureus RN4220 growth, OD600, 20 h, 42 °C; hits give low values; relative growth, % (concentration not given with the values); 170,000 compounds, 0.53% hits; AID 720641;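 active = relative growth at most 50% at the other temperature and 20+ points below 30 °C, or under 10% at both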
HCMV NEC inh: disrupts HCMV UL50-UL53 complex binding | inhibition, % (no concentration beside the values) | HTRF UL50-UL53 interaction, normalized percent inhibition | 190,000 compounds, 0.15% hits | AID 1918969; in the data active = inhibition above about 27%, passing the limit was not always enough
Numbers without * were called inactive. This is one part of a sample in which hits are shown more often than they occur.

Screening COc1ccc(OCc2cc(=O)n3nc(C)sc3n2)cc1 returned S aureus helic 6, Sa growth inh 90 and HCMV NEC inh 0.
`Cc1cccc(-n2ncc(C(=O)c3ccccc3)c2N)c1` gave HCMV NEC inh -27.
C=CC(=O)Nc1cccc(Oc2ccnc3[nH]ccc23)c1 was read as HCMV NEC inh 33*.
For CCS(=O)(=O)c1ccc2c(c1)N(CC(=O)O)C(=O)CO2 the results were HCMV NEC inh -19.
Screening COc1ccc(OCC(O)Cn2c(=N)n(CCN3CCCCC3)c3ccccc32)cc1 (stereo unspecified) returned Sa growth inh 118 and HCMV NEC inh -12.
CC(C)S(=O)(=O)c1ccc(N2CCN(c3ccc(Cl)cc3)CC2)nn1 was read as HCMV NEC inh -26.
`C=CCNc1oc(-c2ccc(F)cc2)nc1S(=O)(=O)c1ccccc1` gave HCMV NEC inh -20.
`CCn1cc(C(=O)O)c(=O)c2cc(F)c(N3CCNC(C)C3)c(F)c21` (stereo unspecified) gave Sa growth inh -0.6* and HCMV NEC inh -60.
For O=C(CSc1ncnc2c1oc1ccccc12)NC1CCCCC1 the results were S aureus helic 2 and HCMV NEC inh 62*.
Oc1ccc(NC(=S)Nc2ccc(O)cc2)cc1 was read as S aureus helic 18, Sa growth inh 137 and HCMV NEC inh -11.
Screening Cc1cc(C(=O)OC(C)C(=O)Nc2ccc(Cl)cn2)c(C)o1 (stereo unspecified) returned S aureus helic -9, Sa growth inh 71 and HCMV NEC inh -16.
For Cc1ccc2c(=O)c(C(=O)c3ccccc3)cn(CC(=O)Nc3ccc(C)c(F)c3)c2n1 the results were HCMV NEC inh 72*.
Screening O=c1c2ccccc2c2nc3c(=O)c4ccccc4c3nc12 returned S aureus helic 10, Sa growth inh 97 and HCMV NEC inh -36.
Screening CCN(CC)CCCNc1nc2cc(OC)c(OC)cc2c2nc(-c3ccccc3)nn12 returned S aureus helic 74* and Sa growth inh 104.
For Cc1noc(C)c1C(=O)Nc1nnc(SCC(=O)O)s1 the results were S aureus helic -12, Sa growth inh 104 and HCMV NEC inh 8.
`Cc1cc(NC(=O)c2ccccc2)nc2c1c(=O)oc1ccccc12` gave S aureus helic -5 and HCMV NEC inh 2.
For CN=Cc1cc(-c2ccccc2)n(C)c1S the results were S aureus helic 9 and Sa growth inh 75.
Cc1nn(-c2ccccc2)c2[nH]cc(C(=O)Nc3ccccc3)c(=O)c12 was read as S aureus helic 5, Sa growth inh 8.8* and HCMV NEC inh -31.
For CCCCS(=O)c1sc2nc(C)cc(C)c2c1N (stereo unspecified) the results were S aureus helic 4, Sa growth inh 81 and HCMV NEC inh -57.
CCOC(=O)C1=C(O)/C(=C/c2ccc(N3CCOCC3)o2)SC1=Nc1ccc(OCC)cc1 was read as S aureus helic -83, Sa growth inh 52 and HCMV NEC inh -22.
`Cc1ccc(O)c(C(=O)c2cnn3c(N)nnc3c2)c1` gave S aureus helic -1, Sa growth inh 57 and HCMV NEC inh 51*.
For CCC(Sc1nc2ccc(N3CCOCC3)cc2c(=O)n1CCc1ccccc1)C(=O)NCc1ccco1 (stereo unspecified) the results were S aureus helic 3, Sa growth inh 101 and HCMV NEC inh -27.
Screening CC1(C)S[C@@H]2[C@H](NC(=O)[C@@H](N)c3ccc(O)cc3)C(=O)N2[C@H]1C(=O)O returned Sa growth inh -0.4* and HCMV NEC inh -13.
For CC(C)(CNC(=O)Cc1ccsc1)N1CCOCC1 the results were S aureus helic -6, Sa growth inh 95 and HCMV NEC inh -12.
For C=CC1=C(C(=O)O)N2C(=O)[C@@H](NC(=O)C(=NO)c3csc(N)n3)[C@H]2SC1 the results were Sa growth inh -0.1*.
Screening N#Cc1c(N)nc(SCC(=O)c2ccccc2)c(C#N)c1-c1ccc(O)cc1 returned HCMV NEC inh 30*.
`Cc1cc(-c2ccc(C)c(S(=O)(=O)NC3CCN(Cc4ccccc4)CC3)c2)on1` gave HCMV NEC inh 6.
`NC(=NCCCCCCN=C(N)N=C(N)Nc1ccc(Cl)cc1)N=C(N)Nc1ccc(Cl)cc1` gave HCMV NEC inh 4.
Screening CCOc1cc(S(=O)(=O)N(C)C2CCCCC2)c(OCC)cc1-n1cnnn1 returned S aureus helic 8, Sa growth inh 101 and HCMV NEC inh 4.
`CCc1nnc(NC(=O)CCC(=O)N2CCC(O)CC2)s1` gave S aureus helic -1, Sa growth inh 109 and HCMV NEC inh -7.
CN1C(=O)c2cc(NC(=O)CN3C(=O)c4ccccc4C3=O)ccc2Oc2ccccc21 was read as HCMV NEC inh 4.
